In all, about 52,000 compounds went through this assay and about 4,300 (8.3%) were called active. Many of the other results were omitted from the sample, so actives are more common in it than they were. Values without a mark were called inactive. No stated cut-off is given here; in the data, active means survival mostly below about 52% (no sharp cut-off); inactive means mostly above about 56%.
What follows are compounds tested on DeltatarO mutant (assay: S. aureus survival, RN4220 and DeltatarO strains – OD600, teichoic acid synthesis inhibitors, primary screen (AID 463173)). Details: S. aureus RN4220 wild type/DeltatarO growth, OD600, 18 h, stronger effect = lower value, screened at 18.75 µg/mL (by protocol).

Q: With `COc1ccc(C(=O)CSc2nc(C)cc(C)c2C(=O)Nc2ccccc2C)cc1` as the compound, how does the survival read?
A: 51%

Q: Which survival does the source give for `CCOc1ccc(NC(=O)CSc2ncn[nH]2)cc1` here?
A: 67%

Q: `Cc1ccc(Cl)cc1NC(=O)c1cc(S(=O)(=O)N2CCCCCC2)cn1C` was tested. Which survival did it give?
A: 71%

Q: For `CCN(CC)C(=O)c1sc2c(c1C)c(=O)n(-c1ccc(C)c(C)c1)c(=O)n2Cc1cc(=O)n2ccccc2n1`, which survival is on record?
A: 84%

Q: `COc1cc2ccccc2cc1C(=O)Nc1ccc(Cl)c(-c2nc3ccccc3o2)c1` was tested. Which survival did it give?
A: 40% (active)

Q: `CC(C)Oc1ccc(CN2CCc3nc(Nc4ccc5c(c4)OCCO5)ncc3C2)cc1` was tested. Which survival did it give?
A: 77%

Q: Which survival does the source give for `CCOc1ccc(NC(=O)c2ccc(NC(=O)N3CCSc4ncccc43)cc2)cc1` here?
A: 76%

Q: Which survival does the source give for `Cc1ccc(-n2nc(CO)c(C(=O)NCCc3ccccc3)n2)cc1C` here?
A: 111%

Q: With `Cc1nc(-c2ccc(S(=O)(=O)Nc3ccc(OC(F)(F)F)cc3)cc2)co1` as the compound, how does the survival read?
A: 78%

Q: For `NC(=O)CSc1nc(-c2ccccc2)nc2c1CCCC2`, which survival is on record?
A: 88%

Q: Which survival does the source give for `COc1ccc(Nc2c(-c3ccc(Cl)cc3)nc3cnccn23)cc1OC` here?
A: 58%

Q: Which survival does the source give for `CCN=C1S/C(=C\c2cn(CC(=O)NCCOC)c3ccccc23)C(=O)N1CC` here?
A: 95%

Q: Which survival does the source give for `CCCCn1cnc2cc(NC(=O)c3cc(OC)c(OC)c(OC)c3)ccc21` here?
A: 66%

Q: For `CCCSc1ncc(Cl)c(C(=O)N2CCN(c3cccc(Cl)c3)CC2)n1`, which survival is on record?
A: 40% (active)

Q: With `O=C1C2C(C(=O)N1CC1CCCO1)C1C=CC2C12CC2` (stereo not drawn) as the compound, how does the survival read?
A: 80%

Q: For `COc1ccccc1OCC(=O)NCC1(N(C)C)CCCCC1`, which survival is on record?
A: 91%

Q: How did the survival turn out when `CCOc1ccc2c(c1)c(=O)c(C(=O)c1ccccc1)cn2Cc1ccccc1F` was run?
A: 83%

Q: How did the survival turn out when `Cc1ccccc1C(=O)Nc1nnc(S(=O)(=O)N2CCCCCC2)s1` was run?
A: 47% (active)

Q: `COc1cc(NC(=O)N(Cc2ccco2)C2CCN(C(C)=O)CC2)cc(OC)c1OC` was tested. Which survival did it give?
A: 134%

Q: `Cc1cccc(NS(=O)(=O)c2ccc(Cl)c(C(=O)Nc3ccccc3C)c2)c1` was tested. Which survival did it give?
A: 71%

Q: How did the survival turn out when `CCOc1ccccc1NC(=O)C(=O)NCC(c1cccnc1)N1CCN(c2ccccc2)CC1` (stereo not drawn) was run?
A: 54%

Q: Which survival does the source give for `CC(C)c1ccc(OCC(=O)Nc2cc(-c3nc4ncccc4o3)ccc2Cl)cc1` here?
A: 150%

Q: `COc1ccc(CCNc2nc(-c3ccc(Cl)cc3)cc(C(F)(F)F)n2)cc1OC` was tested. Which survival did it give?
A: 8% (active)

Q: How did the survival turn out when `c1cn(CCCNc2ncnc3sc4c(c23)CCCCC4)cn1` was run?
A: 65%

Q: Which survival does the source give for `COc1ccc(-c2cn3cccnc3n2)cc1NC(=O)c1cc(C)cc(C)c1` here?
A: 61%

Q: How did the survival turn out when `Cc1ccc(C)c(NC(=O)Cn2c(=O)n(Cc3ccco3)c(=O)c3ccc(C(=O)NC4CCCC4)cc32)c1` was run?
A: 95%

Q: `COc1cccc(-n2c(=O)c3sc4ccccc4c3n(CC(=O)Nc3ccccc3C)c2=O)c1` was tested. Which survival did it give?
A: 74%

Q: Which survival does the source give for `Cc1ccc(C)c(CSc2nc3ncccc3[nH]2)c1` here?
A: 73%

Q: How did the survival turn out when `Cc1cc(C)c(NC(=O)Cn2nnc(-c3ccccc3)n2)c(C)c1` was run?
A: 63%

Q: How did the survival turn out when `CCCCN(CCCC)c1nc(-c2ccccc2)nc2ccccc12` was run?
A: 30%

Q: For `COc1ccc(NC(=O)Cn2ccn(-c3ccccc3)c(=O)c2=O)cc1`, which survival is on record?
A: 52%

Q: `COc1cc2nc(SCc3ccc(C)cc3)n3nc(CCn4nc(C)cc4C)nc3c2cc1OC` was tested. Which survival did it give?
A: 58%

Q: With `CN(C)CCCC1(O)c2ccccc2CCc2ccccc21` as the compound, how does the survival read?
A: 85%

Q: How did the survival turn out when `CCn1c(C(=O)NCc2cccc(Br)c2)cc2oc3ccccc3c21` was run?
A: 50%

Q: `COc1ccc(Nc2ncnc3sc4c(c23)CCCC4)cc1` was tested. Which survival did it give?
A: 69%

Q: `Cc1ccc(C)c(NC(=O)CN2C(=O)COc3ccc(Cl)cc32)c1` was tested. Which survival did it give?
A: 69%

Q: How did the survival turn out when `CCOc1ccc(CCNC(=O)c2ccc3c(c2)nc2n3CCOC2)cc1OCC` was run?
A: 79%

Q: How did the survival turn out when `COc1ccc(OC)c2sc(N3CCN(C(=O)C4CC4)CC3)nc12` was run?
A: -5% (active)

Q: For `COCCNC(=O)Cn1nc(-c2ccc(C)cc2)c2ccccc2c1=O`, which survival is on record?
A: 39% (active)

Q: `Cc1cccc(NC(=O)C2CCCN(S(=O)(=O)c3cccc4nonc34)C2)c1` (stereo not drawn) was tested. Which survival did it give?
A: 92%

Q: How did the survival turn out when `CCc1cccc(NC(=O)C2CCCN2S(=O)(=O)c2ccc3c(c2)n(C)c(=O)c(=O)n3C)c1` (stereo not drawn) was run?
A: 85%

Q: Which survival does the source give for `Cn1c(=O)c(=O)n(C)c2cc(N3CCOCC3)c(NS(=O)(=O)c3ccc(Cl)cc3)cc21` here?
A: -1% (active)

Q: For `Cc1ccccc1C(=O)NC1CCN(Cc2nnnn2C2CCCC2)CC1`, which survival is on record?
A: 101%

Q: For `Cc1ccc(S(=O)(=O)Nc2cc3c(C(=O)OCc4ccccc4)c(C)oc3c3ccccc23)c(C)c1`, which survival is on record?
A: 56%

Q: With `CCOc1cc(C2C(C(=O)OC)=C(C)NC3=C2C(=O)c2ccccc23)cc(Cl)c1O` (stereo not drawn) as the compound, how does the survival read?
A: 29% (active)

Q: How did the survival turn out when `CCCCNC(=O)c1cnn2c(C)c(Cc3c(C)cc(C)cc3C)c(C)nc12` was run?
A: 102%

Q: For `CCc1nccn1S(=O)(=O)c1cc(Br)ccc1Br`, which survival is on record?
A: 43% (active)

Q: With `O=C(CC1COc2ccccc2O1)NCCc1ccccc1` (stereo not drawn) as the compound, how does the survival read?
A: 87%

Q: For `CCS(=O)(=O)c1c(Nc2cc(C)ccc2C)sc(C(=O)c2ccccc2)c1N`, which survival is on record?
A: 90%

Q: `COc1ccc(CNC(=O)c2cccc(-n3cnc4cccnc43)c2C)cc1` was tested. Which survival did it give?
A: 90%

Q: Which survival does the source give for `COc1ccccc1CNC(=O)CCC1N=C2c3ccccc3N=C(SCc3ccc(Cl)cc3)N2C1=O` (stereo not drawn) here?
A: 32% (active)

Q: For `CCCCNc1nc2c(c(=O)n(Cc3ccc(Cl)c(Cl)c3)c(=O)n2C)n1C`, which survival is on record?
A: -10% (active)

Q: For `COc1ccc(-n2nc3c(N4CCC(C(=O)NCc5ccccc5C)CC4)nnc(C)c3c2C)cc1`, which survival is on record?
A: 90%

Q: How did the survival turn out when `COc1ccc(OCC(=O)Nc2cc(-c3nc4ccccc4o3)ccc2Cl)cc1` was run?
A: 70%

Q: For `O=C(Nc1cccc(NC(=O)c2ccccc2F)c1)c1ccccc1`, which survival is on record?
A: 77%

Q: With `CCc1ccc(Nc2cc(C)nc3nc(Cc4ccc(Cl)cc4)nn23)cc1` as the compound, how does the survival read?
A: 101%

Q: How did the survival turn out when `COC(=O)c1ccc(NC(=O)c2cc(=O)c3ccc(C)cc3o2)cc1` was run?
A: 96%

Q: For `CN(C)c1ccc(CNC(=O)CN2CCSc3ccc(S(=O)(=O)N(C)C)cc32)cc1`, which survival is on record?
A: 66%

From PubChem BioAssay AID463173 (ICCB-Longwood Screening Facility, Harvard Medical School, 2010)
